hNpr1 antagonist = Natriuretic polypeptide receptor (hNpr1) antagonism - Primary qHTS | Atrial natriuretic peptide receptor 1 (Homo sapiens), P16066 | HEK293 hNpr1 GloSensor cGMP, ANP-stimulated luminescence | Potency, µM (titrated, usually from 46.3 µM), for the others: top-dose activity change, negative = inhibition, hits mostly inhibitors | 1.6% of 76,000 active; calls by dose curve; also: nearly all actives have a fitted effect of over 60% in size
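HEK293 cells stably expressing human Npr1 and cGMP GloSensor pGS-40F, loaded 2 h with 2% GloSensor reagent, given compound 30 min at room temperature. Luminescence read before and 20 min after 0.1 nM hNppA.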
GPT2 inh = Primary qHTS assay for inhibitors of Glutamate pyruvate transaminase 2 (GPT2) | AID 1671188, 2021 | Potency, µM (top dose mostly 57.7 µM), without a hit: at the top dose activity change, negative = inhibition, most hits filed as inhibitors | Recombinant GPT2, coupled pyruvate oxidase/HRP Amplex Red fluorescence | 0.25% of 100,000 active | Alanine aminotransferase 2 (Homo sapiens), Q8TD30; also: nearly all actives have a fitted effect of over 60% in size
Target sequence (Q8TD30 whole entry, looked up): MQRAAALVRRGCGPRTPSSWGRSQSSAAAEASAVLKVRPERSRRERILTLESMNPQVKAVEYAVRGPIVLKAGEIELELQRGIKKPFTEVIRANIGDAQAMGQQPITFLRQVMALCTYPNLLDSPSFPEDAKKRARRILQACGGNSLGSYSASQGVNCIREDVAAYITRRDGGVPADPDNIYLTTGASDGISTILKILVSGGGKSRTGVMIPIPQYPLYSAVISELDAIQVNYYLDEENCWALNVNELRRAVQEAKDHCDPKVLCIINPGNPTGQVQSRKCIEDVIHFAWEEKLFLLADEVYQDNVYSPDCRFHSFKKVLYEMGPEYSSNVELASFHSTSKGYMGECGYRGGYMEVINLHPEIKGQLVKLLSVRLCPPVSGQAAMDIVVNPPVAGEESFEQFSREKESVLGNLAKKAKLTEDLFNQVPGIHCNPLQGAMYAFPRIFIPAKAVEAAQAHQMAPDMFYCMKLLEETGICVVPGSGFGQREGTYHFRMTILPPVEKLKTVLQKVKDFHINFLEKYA
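Fluorescence read-out: pyruvate from GPT2 turnover coupled to pyruvate oxidase, HRP and Amplex Red (0.2mM ThPP, 0.2U/mL PO and HRP, 50uM Amplex final). Substrates 250uM a-KG, 2mM L-alanine; enzyme 10ng/uL; 30 min RT.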
NIH3T3 tox = Cytotoxic Profiling in NIH 3T3 Cell Line of Diverse Libraries Using Quantitative High-Throughput Screening; Potency, µM (series often up to 96.7 µM), inactives show at the highest dose activity change, negative = cytotoxicity, usual class: inhibitors; NIH 3T3 viability, CellTiter-Glo ATP luminescence, 48-72 h; 4.3% of 94,000 active; also: nearly all actives have a fitted effect of over 55% in size
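Luminescent ATP readout (CellTiter-Glo, 10 min RT) after 48 or 72 hr compound exposure of NIH 3T3 cells seeded at 400 cells/well in 1536-well format; quantitative HTS.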
Luciferase inh = Firefly luciferase inhibition profiling of diverse chemical library using quantitative high-throughput screening; AID 1347043, 2019; Luciferin 4-monooxygenase (Photinus pyralis), P08659; 2.5% of 76,000 active; purified P. pyralis luciferase, luminescence, biochemical; Potency, µM (doses to about 115 µM), most hits filed as inhibitors; also: nearly all actives have a fitted effect of over 65% in size
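Biochemical qHTS: compound (6-point titration) added to 10uM D-luciferin plus 10uM ATP in Tris acetate pH 7.5 buffer with Mg, Tween-20 and BSA, then purified enzyme at 10nM; light output imaged.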
HEK293 tox = Cytotoxic Profiling in HEK 293 Cell Line of Diverse Libraries Using Quantitative High-Throughput Screening | HEK 293 viability, ATP luminescence (CellTiter-Glo), 48-72 h | Potency, µM (top dose mostly 115 µM), without a hit: at the highest dose activity change, negative = cytotoxicity, hits mostly inhibitors | AID 1345083, 2018 | 6.6% of 94,000 active; also: nearly all actives have a fitted effect of over 60% in size
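CellTiter-Glo luminescence (cellular ATP) was read after 48 or 72 hr of compound exposure at 37 degree Celsius. Cells were HEK 293 plated at 250 cells/well.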
* marks the source's active call; other numbers are inactive results; i = inactive; ? = inconclusive; / = not tested or not shown; [ ] = another dose, or the depositor's remark. A selection: hits, their analogues and other compounds. The true share with any hit is near 10%. Unless noted, calls follow the shape of the dose curve; as a rule, active = well fitted curve in the direction sought with a large enough effect; inconclusive = small, poorly fitted or top-dose-only effect, or another doubt; inactive = no such curve, though single readings can be large; an effect the other way counts as inactive or inconclusive. % is scaled to controls: 0 for no effect and ±100 for the full control effect; potency is read from the fitted curve at half-maximal effect.

SMILES	hNpr1 antagonist	GPT2 inh	NIH3T3 tox	Luciferase inh	HEK293 tox
O=S(=O)(c1ccc(C(F)(F)F)cc1)N1CCC(C2CCNC2)CC1 (stereo unspecified)	0%	-17%	?	i	79µM*
O=C(NCC(F)(F)F)c1nc2sccn2c1-c1ccc(F)cc1	/	-4%	-10%	/	3%
CC(=O)N1CCNc2cc(-c3ccc(Oc4ccccc4)cc3)ncc2C1	-19%[70.6 µM]	i	?	20µM*	71µM*
O=C(c1ccc(C(F)(F)F)cc1)N1CCCC(C(=O)N2CCC(c3nc4ncccc4[nH]3)CC2)C1 (stereo unspecified)	/	2%	-7%	/	-7%
O=C1CCN(CC(O)Cc2ccccc2)c2ccc(F)cc2CN1Cc1ccccc1 (stereo unspecified)	/	/	?	/	32µM*
O=C(c1ccc(C(F)(F)F)cc1)N1CCC2(C1)C(=O)N(Cc1ccccc1)c1ccccc12 (stereo unspecified)	?	i	25µM*	i	22µM*
COc1ccc(-c2ccccc2C(=O)N2CCC(NC(=O)c3ccccc3C)CC2)nn1	/	/	5%	/	3%
Cc1ccc(C2(C(=O)N[C@@H]3COCC[C@@H]3OCc3ccccc3)CC2)cc1	-10%	i	?	i	45µM*
COc1cccc(N2C(=O)NC(=NC3CCCC3)C23CCN([S+](=O)([O-])c2cccc(C(F)(F)F)c2)C3)c1 (stereo unspecified)	/	i	-19%	/	-26%
O=C(/C=C/c1ccc(O)c(O)c1)OCCc1ccccc1	/	-3%	/	/	/
CC(C)Cn1c(=O)c(C(=O)Nc2cccc(Cl)c2)nc2cccnc21	/	?	-1%	/	-9%
O=C(O)CCn1ncc2cc(OCC3CCN(c4ncccn4)CC3)ccc21	3%[70.6 µM]	-13%[88.5 µM]	50µM*	63µM*	-11%[172 µM]
COc1ccc(C)cc1NC(=O)CN1C(=O)NC2(CCC(C(C)(C)C)CC2)C1=O (stereo unspecified)	-24%	-6%	?	i	?
COc1ccc(-c2cc(C(=O)NCCc3ccc(Cl)cc3)c3cnn(C)c3n2)cc1	/	1%	-12%	/	-7%
COCC(=O)N1CCCC(C(=O)N2CCC(c3nc4ncccc4[nH]3)CC2)C1 (stereo unspecified)	/	-2%	i	/	4%
COc1ccc2[nH]c(C(=O)NCC(=O)N3CCCCCNC(=O)CC3c3ccccc3)cc2c1 (stereo unspecified)	4%	i	-9%	?	?
Cn1nc(C(=O)N2CCC(OCCOc3ccccc3)CC2)c2ccccc21	-1%	i	?	40µM*	?
CCC1CN(c2ccc(-c3nc(-c4ccc(OC)cc4)no3)cn2)CCN1C (stereo unspecified)	-4%	i	79µM*	?	?
COCCN(CCOC)CC[C@@H]1CC[C@H](O)[C@@H](C(=O)Nc2ccccc2)O1	2%[70.6 µM]	-3%[88.5 µM]	0%[138 µM]	i	i
CNC(=O)CN1C(=O)CN(C(=O)c2ccc(F)cc2)CCC(OC)c2ccccc21 (stereo unspecified)	/	/	?	/	-22%
Cc1ccccc1CNC[C@H]1Cn2ccnc2CO1	0%[70.6 µM]	-8%[88.5 µM]	-8%[174 µM]	i	-13%[230 µM]
Clc1ccc(-c2nnc([C@H]3CCN(Cc4ccco4)C3)o2)cc1	-6%[70.6 µM]	-6%[88.5 µM]	-37%[174 µM]	45µM*	-21%[172 µM]
O=C(c1cccc(Cl)c1)N1CCCC1C(=O)N1CCCC1c1nc2ccncc2[nH]1 (stereo unspecified)	/	-2%	-20%	/	-6%
O=C(c1ccc(F)c(F)c1)N1CCN(c2cc(-c3ccc(Cl)cc3)[nH]n2)CC1	?	i	35µM*	i	?
O=C1CCN(C(=O)c2ccccc2)CCCC(C(=O)N2CCN(Cc3ccccc3F)CC2)CCN1 (stereo unspecified)	3%	1%	i	i	4%
SMILES	hNpr1 antagonist	GPT2 inh	NIH3T3 tox	Luciferase inh	HEK293 tox
CC(=O)Nc1ccc(CN(C)Cc2ccc(-c3ccccc3)cc2)cc1	-10%[70.6 µM]	i	?	i	79µM*
O=C1N(c2ccccc2)c2ccccc2C12CCN(Cc1cccc3ccccc13)C2 (stereo unspecified)	/	i	?	/	?
Cc1ccc(C)c(NC(=O)C2CCN(c3cc(C(F)(F)F)ncn3)CC2)c1	-21%	i	?	i	?
CSCC(=O)N1CCCC(CCc2cccc(F)c2)C1 (stereo unspecified)	-19%	?	?	?	20µM*
COC(=O)[C@@H]1Cc2c([nH]c3ccccc23)[C@H]2C[C@@H](N3CCOCC3)C[C@@H](c3ccccc3)N21	-9%	2%	?	i	?
COCCNC(=O)c1ccc(OC2CCN(CCC(C)c3ccc(C)o3)CC2)c(Cl)c1 (stereo unspecified)	1%	?	?	i	89µM*
O=C(NCCc1ccccn1)C1CCN(C(=O)c2ccc(-c3cccs3)cc2)CC1	/	/	-25%	/	-29%
COc1ccccc1CN(Cc1ccccc1C)C(=O)[C@H]1CCC[C@H](O)C1	2%	-23%	-20%	i	22µM*
CC(=O)c1ccc(NC(=O)Cn2c(N3CCc4ccccc4C3)nc(C)cc2=O)cc1	-27%	-14%	28µM*	i	35µM*
CCc1ccc(CNC(=O)c2nnn3cc(C)[nH]c(=O)c23)cc1	-30%	i	35µM*	i	-29%
COC(=O)[C@@H]1Cc2nc[nH]c2CN1C(C)C	2%[70.6 µM]	3%[88.5 µM]	71µM*	i	?
O=C(NCC(=O)N1CCOCC1)c1ccc(-c2cnc3ccccc3c2)cc1	/	i	-12%	/	?
CCN1c2cc(C(=O)Nc3cccc(Cl)c3)ccc2C(=O)N2CCCCCC21 (stereo unspecified)	-2%	?	40µM*	i	?
O=C(NCCc1ccc(Cl)cc1)C1CCCN1C(=O)c1cccc(-c2ccccn2)c1 (stereo unspecified)	/	-17%	?	/	?
CNC(=O)[C@H]1C[C@H](Oc2ccccc2)CN1Cc1cn(C)c2ccc(OC)cc12	-3%	-3%	32µM*	i	28µM*

Bioassay records (PubChem BioAssay)
